PRC2 inh – EZH2 (human) methyltransferase inhibition. Q15910. PRC2 H3K27 methylation, DELFIA TRF, 1 h. inhibition, % at 12.5 µM. 57,000 compounds, 0.35% hits. AID 651548;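 active = mean inhibition of replicates at least 50% and every single replicate also reaching 50%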;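 note: dimethyl H3K27 on biotinylated H3 21-44 peptide detected by antibody; plate controls were median neutral control wells for no effect and median positive control wells for full effect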
Target sequence (Q15910 whole entry, looked up): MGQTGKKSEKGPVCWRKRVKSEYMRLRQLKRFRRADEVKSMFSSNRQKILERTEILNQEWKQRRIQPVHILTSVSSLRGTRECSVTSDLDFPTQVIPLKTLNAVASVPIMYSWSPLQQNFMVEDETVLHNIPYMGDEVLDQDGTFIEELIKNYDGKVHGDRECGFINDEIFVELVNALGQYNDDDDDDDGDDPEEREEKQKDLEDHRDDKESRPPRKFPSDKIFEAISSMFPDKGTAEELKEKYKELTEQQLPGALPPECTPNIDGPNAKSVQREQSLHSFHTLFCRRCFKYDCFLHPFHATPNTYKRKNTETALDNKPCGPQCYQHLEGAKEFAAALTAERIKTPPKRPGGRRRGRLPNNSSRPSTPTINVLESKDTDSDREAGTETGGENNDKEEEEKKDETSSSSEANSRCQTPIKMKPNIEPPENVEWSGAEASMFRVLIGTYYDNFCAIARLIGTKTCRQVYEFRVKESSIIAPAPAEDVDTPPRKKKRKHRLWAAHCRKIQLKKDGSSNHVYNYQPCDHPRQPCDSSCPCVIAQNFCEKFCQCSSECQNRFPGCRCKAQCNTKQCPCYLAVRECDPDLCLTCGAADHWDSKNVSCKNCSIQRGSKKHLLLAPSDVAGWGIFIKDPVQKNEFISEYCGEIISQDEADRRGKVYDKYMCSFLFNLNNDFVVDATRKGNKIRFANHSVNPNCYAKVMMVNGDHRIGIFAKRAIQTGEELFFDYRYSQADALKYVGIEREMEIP
* hit, by the source's call. Many of the other results were omitted from the sample, so hits are more common in it than they were.

SMILES	PRC2 inh
C[C@@H]1CN([C@@H](C)CO)C(=O)c2cc(NC(=O)NC3CCCCC3)ccc2O[C@@H](C)CCCCO[C@@H]1CN(C)C	-19
C[C@H]1CN([C@@H](C)CO)S(=O)(=O)c2ccc(C3=CCCCC3)cc2O[C@H]1CN(C)Cc1ccccc1	56*
Cc1noc(C)c1NC(=O)N[C@@H]1CC[C@@H](CC(=O)NCCCN(C)C)O[C@@H]1CO	-2
CC(CC[C@]1(C)C2CCC=C(CO)[C@]2(C)CC[C@H]1C)CC(=O)O (stereo not given in full)	15
COc1cc(Br)c(/C=N/NC(=O)c2ccccc2O)cc1OC	67*
COc1cc(O)c(CC=C(C)C)cc1C(=O)/C=C/c1ccc(O)c(CC=C(C)C)c1	24
CO[C@H]1CN(C)C(=O)c2cc(NC(=O)Nc3cccc(Cl)c3)ccc2OC[C@H](C)N(C(=O)Nc2c(C)noc2C)C[C@@H]1C	-7
O=[N+]([O-])c1cccc(S(=O)(=O)NCCOc2cccc(Cl)c2Cl)c1	1
O=C(CNS(=O)(=O)c1ccc(Br)cc1)Nc1cccc2ccccc12	11
Cc1nc(SCC(=O)c2ccc(Cl)s2)c2c(C)c(C)sc2n1	21
C[C@@H]1CN([C@@H](C)CO)C(=O)Cc2cc(NC(=O)CCN3CCOCC3)ccc2O[C@@H]1CN(C)Cc1ccncc1	4
C[C@H](CO)N1C[C@H](C)[C@@H](CN(C)Cc2ccc(C(=O)Nc3ccccc3N)cc2)Oc2c(NS(C)(=O)=O)cccc2C1=O	-7
CN(C(=S)SCc1ccccc1)c1ccccc1	66*
CO[C@@H]1CN(C)C(=O)c2ccc(NC(C)=O)cc2OC[C@@H](C)N(Cc2cc(F)ccc2F)C[C@H]1C	-40
Cc1cc(C)c(S(=O)(=O)N(C)CC(=O)Nc2cccc([N+](=O)[O-])c2)c(C)c1	-6
CCCC(=O)Nc1ccc2c(c1)OC[C@@H](C)N(Cc1ccc(F)cc1)C[C@H](C)[C@@H](OC)CN(C)C2=O	-2
COc1cccc(C(=O)OCc2nc3ccccc3s2)c1	53*
COC(=O)C1=CO[C@@H](O[C@@H]2O[C@H](CO)[C@@H](O)[C@H](O)[C@H]2O)[C@H]2[C@@H]1[C@H](OC(=O)/C=C/c1ccc(O)cc1)C[C@]2(C)OC(C)=O	3
COc1cccc(-c2nc(SCC(=O)Nc3cccc(C(F)(F)F)c3)[nH]c(=O)c2C#N)c1	68*
Cc1cccc(OCC(=O)Nc2cccc(C(=O)Nc3ccccc3C(=O)O)c2)c1	42
COc1ccc(-c2coc3c(OC)c(O)ccc3c2=O)cc1	1
Cc1ccc(NC(=O)CSc2nc3ccccc3s2)cc1Cl	48
COc1cccc(C(=O)Nc2ccc3c(c2)OC[C@H](C)N(C)C[C@@H](C)[C@@H](OC)CN(C)C3=O)c1	2
O=C(N/N=C/c1cc(Br)ccc1O)c1ccccn1	12
C[C@@H]1CN([C@H](C)CO)C(=O)c2cc(C#Cc3ccncc3)cnc2O[C@@H]1CN(C)C(=O)c1ccccc1F	1
SMILES	PRC2 inh
CCOC(=O)c1c(NC(=O)CSc2nc3ccccc3c(=O)[nH]2)sc2c1CCCC2	76*
C[C@H]1CN([C@@H](C)CO)C(=O)c2cc(NC(=O)Nc3ccc(C(F)(F)F)cc3)ccc2O[C@H]1CN(C)Cc1ccccc1	-14
CN(C)S(=O)(=O)N(CC(=O)O)c1ccccc1	16
COC(=O)c1ccccc1NC(=O)Cn1c([N+](=O)[O-])cnc1C	4
CC1(CO)C=Cc2c(cc(O)c3c(=O)c(-c4ccc(O)cc4)coc23)O1 (stereo not given)	65*
C/C=C/c1cnc2c(c1)C(=O)N([C@@H](C)CO)C[C@@H](C)[C@H](CN(C)S(=O)(=O)c1ccc(OC)cc1)O2	-13
O=C(O)c1c(Sc2ccccc2)c2cc(Cl)ccc2n1Cc1ccc(Cl)cc1	64*
O=C(CSc1n[nH]c(-c2ccc(Cl)cc2Cl)n1)Nc1cccc(Cl)c1Cl	32
COc1cccc(S(=O)(=O)Nc2ccc3c(c2)C(=O)N(C)C[C@@H](OC)[C@H](C)CN(Cc2ccccc2F)[C@H](C)CO3)c1	20
COc1ccc(N(C(=O)C2CCCCC2)S(=O)(=O)c2cccc3cccnc23)cc1	8
Cc1ccc(-c2ccc3c(c2)O[C@H](CN(C)Cc2ccc(C(=O)O)cc2)[C@@H](C)CN([C@@H](C)CO)S3(=O)=O)cc1	44
C[C@H](CO)N1C[C@H](C)[C@H](CN(C)S(=O)(=O)c2ccc(Cl)cc2)Oc2c(NC(=O)C3CCCCC3)cccc2C1=O	-10
O=c1c(OC2OCC(O)C(O)C2O)c(-c2ccc(O)c(O)c2)oc2cc(O)cc(O)c12 (stereo not given)	99*
C[C@H]1CN([C@@H](C)CO)C(=O)Cc2cc(NS(=O)(=O)c3ccccc3)ccc2O[C@H]1CN(C)Cc1ccc2c(c1)OCO2	-4
Cc1cc(N(CC(=O)Nc2ccc(Cl)c(Cl)c2)S(C)(=O)=O)ccc1Br	16
O=C1c2c(O)cc(O)cc2O[C@H](c2ccccc2)[C@H]1O	8
O=C(O)CCCCCCC(=O)N/N=C/c1ccc(F)cc1	7
Cc1cc(Cl)c(S(=O)(=O)Nc2cccc(C(F)(F)F)c2)cc1OCC(N)=O	2
O=C(NO)c1cccc(C(=O)N/N=C/c2ccc(O)cc2O)c1	-3
CNC(=O)c1cc(Oc2ccc(NC(=O)Nc3ccc(Cl)c(C(F)(F)F)c3)cc2)ccn1	57*
C[C@@H]1CCCCO[C@@H](CN(C)C(=O)c2ccccc2)[C@@H](C)CN([C@H](C)CO)C(=O)c2cc(NC(=O)CCCCCC(=O)Nc3ccccc3N)ccc2O1	-4
C[C@@H]1CCCCO[C@@H](CN(C)C(=O)CCCN(C)C)[C@H](C)CN([C@H](C)CO)C(=O)c2cc(N(C)C)ccc2O1	6
C[C@@H]1CN([C@@H](C)CO)C(=O)c2cccc(NS(=O)(=O)c3ccc(Cl)cc3)c2O[C@@H]1CN(C)C(=O)Nc1ccc(F)cc1	-2
O=C(CCCCCCC(=O)Nc1ccccc1O)N/N=C/c1ccncc1Br	17
COC(=O)CCCCCCC(=O)N/N=C/c1ccc(-c2cccc(Cl)c2)o1	54*
SMILES	PRC2 inh
C/C=C/[C@H](CC(=O)N(CCO)Cc1ccccc1)[Si](C)(C)c1ccc(OC)cc1	58*
COc1cc2c(c(O)c1OC)C(=O)CC(c1ccc(O)cc1)O2 (stereo not given)	11
COc1ccc(-n2c(SCC(=O)Nc3ccc(F)cc3F)nnc2-c2ccco2)cc1	-6
C[C@H]1CN([C@@H](C)CO)C(=O)Cc2cc(NC(=O)Nc3ccccc3)ccc2O[C@@H]1CN(C)Cc1ccncc1	3
C[C@@H](NC(=O)C[C@@H]1CC[C@H](NC(=O)Cc2ccccn2)[C@@H](CO)O1)c1ccccc1	10
COc1ccc(/C=N/NC(=O)c2ccccc2O)cc1Br	-8
C/C=C/[C@@H](CCn1cc(CCO)nn1)[Si](C)(C)c1ccc(OC)cc1	13
O=C(c1cnc2ccccn12)C(F)(F)SCc1c(Cl)cccc1Cl	59*
O=C(CSc1n[nH]c(-c2ccc(Cl)cc2Cl)n1)Nc1ccc(I)cc1	58*
O=C1C[C@@H](c2ccc(O)c(O)c2)Oc2cc(O[C@@H]3O[C@H](CO)[C@@H](O)[C@H](O)[C@H]3O)cc(O)c21	5
CC1(CCOC2OC(CO)C(O)C(O)C2O)CCC2C(=CCC3C(C)(C(=O)O)CCCC23C)C1 (stereo not given)	13
Cc1cc(C)nc(SCC(O)COc2ccc(Cl)cc2)n1 (stereo not given)	4

Compound activity from PubChem BioAssay.
